Records with an inconclusive call do not appear. A call without a number means that no potency is given here. The source made the active and inactive calls. Calls come from the whole dose curve; as a rule, active = well fitted cell-killing curve with a large enough effect; inconclusive = small, poorly fitted or top-dose-only effect, or effect the other way; inactive = no such curve, though single readings can be large or run the other way.
Potency is the fitted concentration of half-maximal effect.

The experiment concerns C33A. The experiment in a line: Confirmatory qHTS for gynecologic anti-cancer compounds from libraries of approved drugs and bioactive compounds. Note: nearly all actives have a fitted effect of over 55% in size. The settings on record: gynecologic cancer cell panel viability, ATPlite luminescence, 48 h; series mostly up to 57.6 µM. In outline: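 1,000 cells/well; 16 h pre-incubation 37 C, 5% CO2; pin-transferred cpd in DMSO, 11 conc (1:3), 57.5 uM–0.977 nM; 48 h; ATPlite, 15 min RT; luminescence → IC50.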
`C/C=C(/C)C(=O)O[C@H]1C(C)=C2[C@H]([C@@H]1OC(=O)CCCCCCC)[C@@](C)(OC(C)=O)C[C@H](OC(=O)CCC)[C@@]1(O)[C@H]2OC(=O)[C@@]1(C)O`: the Potency was 21.7 µM (active).
The same measure for `CCN1CCN(C(=O)Cc2ccc(Nc3ncc(F)c(Nc4ccc(C(=O)Nc5ccccc5Cl)cc4)n3)cc2)CC1`: “inactive”; for `CCNC(=O)C[C@@H]1N=C(c2ccc(Cl)cc2)c2cc(OC)ccc2-n2c(C)nnc21`: “inactive”; for `CCC(=O)O[C@H]1CC[C@H]2[C@@H]3CCC4=CC(=O)CC[C@]4(C)[C@H]3CC[C@]12C`: “inactive”.
The same measure for `Cc1sc2c(c1C)C(c1ccc(Cl)cc1)=NC(CC(=O)OC(C)(C)C)c1nnc(C)n1-2` (stereo unspecified): “inactive”; for `C[C@]12CC[C@H]3[C@@H](CCC4=CC(=O)CC[C@@H]43)[C@@H]1CC[C@@H]2OC(=O)CCc1ccccc1`: “inactive”.

The record behind these values is PubChem BioAssay AID1345085 (National Center for Advancing Translational Sciences (NCATS), 2018).
